# Values joined by “and” are separate entries in the source; they are usually repeats but may differ in a detail not shown here. Identical values can stand only once. The campaign covered roughly 410,000 compounds. About 2,400 (0.59%) were called active. Rule as the data show it: active = max activation above about 30%; inactive = the rest. What follows is part of a selection rich in actives, with near analogues and random picks from the rest.
# Molecular target: D(3) dopamine receptor (Homo sapiens) (UniProt P35462)
# Sequence (P35462 whole entry, looked up): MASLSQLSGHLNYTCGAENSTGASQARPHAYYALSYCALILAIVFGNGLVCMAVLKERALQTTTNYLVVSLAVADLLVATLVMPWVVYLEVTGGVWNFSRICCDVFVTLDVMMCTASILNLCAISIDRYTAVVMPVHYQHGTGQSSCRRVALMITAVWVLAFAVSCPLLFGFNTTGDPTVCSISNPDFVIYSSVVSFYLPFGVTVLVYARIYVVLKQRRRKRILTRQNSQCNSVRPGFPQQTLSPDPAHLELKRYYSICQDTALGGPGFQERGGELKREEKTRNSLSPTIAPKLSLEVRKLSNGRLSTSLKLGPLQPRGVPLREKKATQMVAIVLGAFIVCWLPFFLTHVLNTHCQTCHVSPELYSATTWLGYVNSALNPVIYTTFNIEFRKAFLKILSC
# Assay: qHTS of D3 Dopamine Receptor Agonist: qHTS; also: 0% is about no effect
# Conditions: D3R DiscoveRx beta-arrestin cells, luminescence, 90 min; hits give high values
# Text: D3 DARs represent a very important target for the treatment of several neuropsychiatric disorders. Indeed, one of the most promising therapeutic applications for the D3 DAR is in the area of addiction and related disorders. […] These findings have been observed with a number of addictive substances including cocaine, amphetamine, nicotine, and alcohol. […] Antagonism of the D3 DAR may also be therapeutic in the treatment of schizophrenia or psychosis. […] Since the D3 DAR is expressed in areas of the CNS associated with the control of mood and emotion, it has been hypothesized that selective antagonism of the D3 DAR may be effective in treating psychosis without inducing the motor side effects typically seen with D2 DAR antagonists.
# This part of the project aims to discover novel agonist.
# NIH Chemical Genomics Center [NCGC]
# NIH Molecular Libraries Probe Centers Network [MLPCN]
# Assay Submitter (PI): David Sibley, NINDS
# Freshly passaged cells are plated in 1536 well white, solid bottom plates at a density of 1500 cells/well in 3microl of complete media. After an overnight incubation at 37 degrees C in 5% CO2, cells are loaded with 23nl of test compound from the compound library (as well as dopamine controls) using a 1536 pintool and incubated at 37 degrees C for 90 minutes. Two microliters of DiscoveRx reagent is then added to all cells, and they are incubated for an additional 30 - 60 minutes at room temperature. Following incubation, luminescence is measured on a ViewLux CCD-based luminometer reader using a 20 sec exposure time.
row,Structure (SMILES),max activation
1,Cc1ccc(C(=O)COC(=O)c2cccc(N3C(=O)c4c(C)nc5ccccc5c4C3=O)c2)cc1C,40.4% (active)
2,COc1ccc(OC)c(-c2c(=O)n(OCc3ccccc3Br)c3ccccc3[n+]2[O-])c1,-6.63% (inactive)
3,CCOC(=O)c1cc(OC(=O)c2ccccc2Cl)n(-c2ccccc2)n1,-8.96% (inactive)
4,Cc1ccsc1C1C(C#N)=C(N)OC2=C1C(=O)CC(C)C2 (stereo unspecified),1.57% (inactive)
5,Cc1ccc(CNC(=O)[C@@H](NC(=O)Cc2ccccc2)C(C)C)cc1,-1.46% (inactive)
6,CCCc1ccc(-c2c(C)sc(NC(=O)c3ccnn3C)c2C#N)cc1,57.1% (active)
7,COCc1cccc(-c2csc(C(O)c3ccc(F)cc3)n2)c1 (stereo unspecified),-13.4% (inactive)
8,COc1ccccc1CNS(=O)(=O)c1cc(Br)cc2c1N(C(C)=O)C(C)C2 (stereo unspecified),-15.9% (inactive)
9,CSc1ccc(/C=N\NC(=O)COc2ccc(Cl)cc2Br)cc1,32.8% (active)
10,COc1cc(OC)c(C(=O)NNC(=O)c2ccc(NS(=O)(=O)c3cccs3)cc2)cc1OC,2.22% (inactive)
11,C=C1C(=C/C=C2\CCC[C@]3(C)[C@@H]([C@H](C)CCCC(C)(C)O)CC[C@@H]23)C[C@@H](O)C[C@@H]1O,31.6% (active)
12,Cc1ccc(NC(=O)c2nc(S(=O)(=O)Cc3cccc(C)c3)ncc2Cl)cc1,-23.7% (inactive)
13,COc1ccc(N2CCN(S(=O)(=O)c3ccc(-c4coc(C)n4)cc3)CC2)cc1,1.53% (inactive)
14,COc1cc(OC)cc(C(=O)NCC(=O)N2CCCCCCC2)c1,-0.951% (inactive)
15,COc1ccc2cc(C3=CC(=O)C[C@H](c4ccc5c(c4)OCO5)C3)ccc2c1,38.7% (active)
16,CSc1ncnc2c1ncn2CC(=O)C1CCC2C3CCC4=CC(=O)CCC4(C)C3CCC12C (stereo unspecified),53.2% (active)
17,COc1ccc(C)cc1Nc1nc2ccccc2c2nnc(C)n12,8.25% (inactive)
18,CC1CCCCN1CC(=O)N1CCCc2c1c(=O)oc1ccc(OCc3ccccc3)cc21 (stereo unspecified),-16.2% (inactive)
19,CC1(C)SC2C(NC(=O)COc3ccccc3)C(=O)N2C1C(=O)O (stereo unspecified),2.21% (inactive) and 6.06% (inactive)
20,O=C(CSc1nc2ccccc2c(=O)[nH]1)Nc1nc(-c2ccc(Br)cc2)cs1,37.7% (active)
21,CSc1nc(-c2ccco2)nn1C(=O)c1ccccc1Cl,32.7% (active)
22,COc1ccc(-c2noc(CCC(=O)N3CCN(c4cccc(C)c4)CC3)n2)cc1,35.7% (active)

row,Structure (SMILES),max activation
1,Cn1c(CCN2CCN(c3ccccn3)CC2)nc2cc(NS(=O)(=O)c3ccc(F)cc3)ccc21,2.61% (inactive)
2,COc1ccc(/C=C/C(=O)c2cc(Br)ccc(=O)c2O)cc1,-1.59% (inactive)
3,CCCCC(NS(=O)(=O)c1ccc(C)cc1)C(=O)Oc1ccc2c3c(c(=O)oc2c1)CCC3 (stereo unspecified),51.9% (active)
4,CCc1cccc(NC(=O)CN(C)S(=O)(=O)c2ccc3[nH]c4c(c3c2)CCCC4)c1,-8.32% (inactive)
5,CC(C)=CCc1ccc(O)c(=O)cc1C(C)C,-8.37% (inactive)
6,Cc1cc(C)cc(NC(=O)CSc2nc(=O)n(CCN3CCOCC3)c3c2CCC3)c1,0.821% (inactive)
7,CC1(C)S[C@@H]2[C@H](N=CN3CCCCCC3)C(=O)N2[C@H]1C(=O)O,-22.5% (inactive)
8,Cc1onc(-c2ccc(F)cc2F)c1C(=O)Nc1cccc(C(F)(F)F)c1,-14.1% (inactive)
9,CCOC(=O)c1ccc(NC(=O)CCS(=O)(=O)c2ccc(C)cc2)cc1,4.32% (inactive)
10,Cc1ccc(NC(=O)[C@H](Cc2ccccc2)NC(=O)CC[C@H]2O[C@@H](n3ccc(=O)[nH]c3=O)[C@H](O)[C@@H]2O)cc1C,63.9% (active)
11,COc1cc(CN(C(=O)c2ccccc2Br)c2ccccn2)cc(OC)c1OC,-5.51% (inactive)
12,COc1ccc(-n2c(=O)c3ccccc3n(Cc3ccccc3Cl)c2=O)cc1,4.01% (inactive)
13,CC1CCCN(c2csc3ccc(F)cc3c2=O)C1 (stereo unspecified),5.02% (inactive)
14,Cc1ccc(Cc2nc3ccccc3nc2SCC(=O)Nc2cccc(C(F)(F)F)c2)cc1,4.77% (inactive)
15,CC1(C)OC[C@@H](COC(=O)CCc2ccc(OC[C@@H](O)CNCCNC(=O)N3CCOCC3)cc2)O1,-23.2% (inactive) and -20.2% (inactive)
16,O=C(CSc1nccn1-c1ccc(F)cc1)Nc1cccc2ccccc12,7.68% (inactive)
17,COc1ccc(CNC(=O)CCc2c(C)nn(-c3ccc(N4CCCC4)nn3)c2C)cc1,9.29% (inactive)
18,CCOC(=O)N1CCN(Cc2nc3cc(NC(=O)CC)ccc3n2CC)CC1,-5.31% (inactive)
19,CN1CC[C@H](c2c(O)cc(O)c3c(=O)cc(-c4ccccc4Cl)oc23)[C@H](O)C1,6.48% (inactive)
20,CCOC(=O)c1cc(-c2sc(NC(=O)c3ccccc3)nc2C)n(Cc2ccccc2)n1,8.04% (inactive)
21,O=CN1CCN(C(=O)c2ccc(Br)o2)CC1,-4.54% (inactive)
22,COc1ccc(C(=O)c2oc3ccccc3c2NC(=O)COc2cccc(C)c2)cc1,-8.79% (inactive)

row,Structure (SMILES),max activation
1,Cc1ccc(N(Cc2ccc(C(=O)Nc3ccccc3C(=O)NCc3ccco3)cc2)S(C)(=O)=O)cc1C,33.8% (active)
2,CC(C)c1ccc(NC(=O)CN(C)S(=O)(=O)c2ccc3c(c2)c(=O)n(C)c(=O)n3C)cc1,0.167% (inactive)
3,CSCCC(NS(=O)(=O)c1ccc(C)cc1)C(=O)N1CCCC1 (stereo unspecified),-0.577% (inactive)
4,COc1cc2ccccc2cc1C(=O)Nc1ccc(NC(=O)c2cccs2)cc1,30% (active)
5,CCOc1ccc(OCC)c(-c2c(=O)n(OCc3ccc(Cl)cc3)c3ccccc3[n+]2[O-])c1,39.5% (active)
6,CCc1ccc(CN(Cc2ccco2)C(=O)c2ccccc2Cl)cc1,-16.7% (inactive)
7,CCC(=O)N1CCc2cc(S(=O)(=O)NC(C(=O)Nc3ccc(C(C)=O)cc3)C(C)C)ccc21 (stereo unspecified),-16.2% (inactive)
8,COc1ccc(C2(C#N)CCC(C(=O)O)CC2)cc1OC1CCCC1 (stereo unspecified),-0.732% (inactive)
9,Cc1c(C=O)c2ccccn2c1C(=O)c1ccncc1,31.8% (active)
10,O=C1c2ccccc2S(=O)(=O)N1Cc1c(F)cccc1Cl,-0.264% (inactive)
11,Cc1c(-c2nsc(NC(=O)c3cccc(Cl)c3)n2)nnn1-c1ccccc1C(F)(F)F,-0.907% (inactive)
12,Cc1cc2nc(-c3ccc(NC(=O)c4cc5ccccc5o4)cc3)oc2cc1C,2.05% (inactive)
13,Cc1ccc(N2C(=O)C(NC(=O)c3c(F)cccc3F)(C(F)(F)F)C3=C2CC(C)(C)CC3=O)cc1 (stereo unspecified),-17.5% (inactive)
14,CCc1ccccc1NC(=O)CSc1nc(C)c(C(=O)Nc2ccccc2)c(-c2ccc(Cl)cc2)c1C#N,3.31% (inactive)
15,O=C(COc1ccc(Cl)cc1Cl)NCCCNC(=O)c1cnccn1,5.48% (inactive)
16,CO/N=C(/C(=O)N[C@@H]1C(=O)N2C(C(=O)O)=C(Cn3nnc(C)n3)CS[C@H]12)c1csc(N)n1,-4.25% (inactive)
17,CC(C)c1ccccc1OCC(O)CN(CC(O)COc1cccc2ccccc12)C(C)C (stereo unspecified),13.3% (inactive)
18,COc1cccc(C(=O)Nc2ccc3oc(-c4ccc5ccccc5c4)nc3c2)c1,15.1% (inactive)
19,COC(=O)c1cc(NC(=O)CC2C(=O)NCCN2C(=O)c2ccc(F)cc2)cc(C(=O)OC)c1 (stereo unspecified),5.37% (inactive)
20,COc1ccc(CCNC(=O)c2cc(=O)c3c(C)cc(C)cc3o2)cc1OC,21.9% (inactive)
21,CN(Cc1ccccc1)C(=O)c1cccc(C(=O)N(C)Cc2ccccc2)c1,115% (active)
22,COC(=O)c1c(-c2ccsc2)oc2ccc(-c3cc(OC)c(OC)c(OC)c3)cc12,45.2% (active)

row,Structure (SMILES),max activation
1,CCCCn1c(SCC(=O)NCC2CCCO2)nc2ccc(N3CCOCC3)cc2c1=O (stereo unspecified),33% (active)
2,COc1ccc(C(=O)COC(=O)c2c(C)noc2C)cc1Cl,-4.54% (inactive)
3,CCOc1ccc(-c2cc3c(=O)n(CC(=O)NCc4ccc(OC)cc4)ccn3n2)cc1,-2.91% (inactive)
4,C=CCSC1=C(C#N)C(c2cc(Br)c(O)c(OC)c2)CC(=O)N1 (stereo unspecified),9.82% (inactive)
5,N#Cc1ccc(-c2ccc(Cl)cc2)nc1Oc1ccc(F)cc1,34.7% (active)
6,Cc1cc(C)cc(NS(=O)(=O)c2ccc(-c3cc(C)no3)s2)c1,-10.7% (inactive)
7,C/C(CC(=O)NCc1ccc(Cl)cc1)=N\NC(=O)COc1ccc(C)cc1Br,-14.3% (inactive)
8,CCOc1ccccc1N(CC)C(=O)c1cc2ccc3cccnc3c2[nH]1,8.81% (inactive)
9,COc1ccccc1/C=C/C1=NC(=C\N(C)C)/C(=O)O1,-12.1% (inactive)
10,COc1cc2ccccc2cc1C(=O)Nc1cccc(-c2nc3ccccc3o2)c1,9.76% (inactive)
11,COC(=O)c1c(NC(=O)CCCOc2ccccc2)sc2c1CCC(C)C2 (stereo unspecified),4.8% (inactive)
12,Cc1ccc(-c2nn3c(=O)cc(CN4CCN(C(=O)Nc5cccc(C(F)(F)F)c5)CC4)nc3s2)cc1,5.13% (inactive)
13,CC(O)COc1ccccc1 (stereo unspecified),8.58% (inactive)
14,CCOCCn1c(C(C)C)nc2ccccc21,-2.13% (inactive)
15,CCOC(=O)Cn1c(=O)n(-c2ccccc2OC)c2nc(-c3cccc(F)c3)nc(C(N)=O)c21,4.17% (inactive)
16,COc1cccc(C(=O)Nc2c3c(nn2-c2cccc(C)c2C)CS(=O)(=O)C3)c1OC,-20.8% (inactive)
17,Fc1ccc(-c2nn(-c3ccccc3Cl)c3c2cnc2ccccc23)cc1,0.11% (inactive)
18,CCOc1ccc(CNC(=O)c2cc(=O)[nH]c3ccc(S(=O)(=O)N4CCCCC4)cc23)cc1,1.15% (inactive)
19,Cc1c(NS(=O)(=O)c2ccc(Cl)cc2)c(=O)n(-c2ccccc2)n1C,0.215% (inactive)
20,CC(=O)Oc1ccccc1C(=O)Nc1ncc([N+](=O)[O-])s1,6.84% (inactive)
